Assay outcomes: PubChem, The Scripps Research Institute Molecular Screening Center
Sampled rows, rich in hits. Any-hit rate of the full collection: about 2.3%.
CHO-K1 Ca antag: M1 antagonist counterscreen hit in parental CHO-K1 cells; ATP-induced calcium, Fluo-8 fluorescence; inhibition, % at 3 µM; actives 0.6% (n = 360,000); AID 602250;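 active means inhibition above a per-plate cutoff, the plate's mean sample inhibition plus 3 SD, cut at about 24% in these data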
CHRM1 antagonist: antagonists of human M1 muscarinic receptor; AID 588852; actives 1.3% (n = 360,000); CHO-K1 hM1, Fluo-8 calcium fluorescence, ACh EC80 antagonist; P11229; inhibition, % at 3 µM;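 active means percent inhibition above its own plate's cutoff, namely the mean of that plate's compound wells plus 3 SD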;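 further: peak over basal fluorescence ratio during 140 s after agonist addition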
Target sequence (P11229 whole entry, looked up): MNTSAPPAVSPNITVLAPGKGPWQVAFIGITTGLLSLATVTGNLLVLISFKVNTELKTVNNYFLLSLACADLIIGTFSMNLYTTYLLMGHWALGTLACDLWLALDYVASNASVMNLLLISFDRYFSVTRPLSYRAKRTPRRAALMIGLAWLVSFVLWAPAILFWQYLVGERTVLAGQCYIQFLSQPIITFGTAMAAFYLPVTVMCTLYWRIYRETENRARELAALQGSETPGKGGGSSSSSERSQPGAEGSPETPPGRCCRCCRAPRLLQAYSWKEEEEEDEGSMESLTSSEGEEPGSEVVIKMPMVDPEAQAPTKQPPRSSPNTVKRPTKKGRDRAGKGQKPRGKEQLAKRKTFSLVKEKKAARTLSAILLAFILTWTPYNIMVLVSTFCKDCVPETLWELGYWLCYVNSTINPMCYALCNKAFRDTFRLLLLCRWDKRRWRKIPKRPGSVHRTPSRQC
CHO-K1 Ca PAM: M1 PAM counterscreen hit in parental CHO-K1 cells; activation, % at 3 µM; AID 602247; actives 0.02% (n = 360,000); ATP EC20, Fluo-8 calcium fluorescence; 0% at ATP EC20, 100% at ATP max;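 active means activation above the run cutoff, the mean activation of all test compounds plus 3 SD, cut at about 40% in these data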;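 further: peak over basal fluorescence ratio in a 140 s read after ATP addition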
M1 ag: activates human CHRM1 receptor; P11229; CHO-K1 hM1, Fluo-8 calcium fluorescence, agonist mode; 0% DMSO, 100% acetylcholine EC100; activation, % at 3 µM; actives 0.33% (n = 360,000); AID 588814;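 active means activation above the run's mean compound activation plus 3 SD, cut at about 16% in these data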;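 further: peak over basal fluorescence ratio within a 140 s kinetic read after compound addition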
CHRM1 PAM: potentiates human M1 receptor response to acetylcholine; P11229; CHO-K1 hM1, Fluo-8 calcium fluorescence, ACh EC20; 0% = ACh EC20, 100% = maximal ACh; activation, % at 3 µM; actives 0.088% (n = 360,000); AID 588819; in the data active means activation above about 19%, passing the limit was not always enough
M1 ag parental: nonselective activator or artifact in parental CHO-K1 cells | Fluo-8 calcium fluorescence; scaled to maximal ATP response, vehicle zero | activation, % at 3 µM | actives 0.48% (n = 360,000); in the data active means activation above about 15%;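 further: untransfected CHO-K1 host cells lacking M1 receptor as counterscreen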
Hits are given with their value; . = inactive.

SMILES	CHO-K1 Ca antag	CHRM1 antagonist	CHO-K1 Ca PAM	M1 ag	CHRM1 PAM	M1 ag parental
COc1ccc2sc(N(CCN(C)C)C(=O)c3ccc4ccccc4c3)nc2c1	.	.	.	20	.	.
O=C(NCCCN1CCOCC1)C(=O)NCC1OCCN1S(=O)(=O)c1ccc(Cl)cc1 (stereo unspecified)	.	.	.	.	.	.
COc1ccc(Cn2c(=O)[nH]c3cc(OC)c(OC)cc3c2=O)cc1	.	.	.	.	.	.
CCN1CCN(c2ccc(NC(=O)c3ccc(Cl)c(S(=O)(=O)N4CCCC4)c3)cc2)CC1	.	99.5	.	.	.	.
Cc1ccc(Cl)c(OCCCCN(C)Cc2ccccc2)c1	.	37.3	.	.	.	.
C=CCN1C(=NC(=O)CCC(=O)O)SC2CS(=O)(=O)CC21 (stereo unspecified)	.	.	.	.	.	.
CC(C)N(CC#CCC1(O)c2ccccc2-c2ccccc21)CCO	.	.	.	.	.	.
S=C(NCCCCN(Cc1ccc(Cl)cc1)c1ccc(Br)cn1)NCCCc1cnc[nH]1	.	.	.	.	.	.
CCCn1c(SCC(=O)N2CCCc3ccccc32)nnc1-c1ccccn1	.	.	.	.	.	.
COc1ccc(CCNC(=O)C(=O)NCC2CCCN2S(=O)(=O)c2ccccc2)cc1 (stereo unspecified)	.	29.5	.	.	.	.
Cc1ccc(C(=O)NCc2ccc(Cl)cc2)cc1S(=O)(=O)N1CCCCC1	.	.	.	.	.	.
NC(=O)C1CN(C(=O)c2nn(Cc3ccccc3)c(=O)c3ccccc23)c2ccccc2O1 (stereo unspecified)	.	.	.	.	.	.
CN1C[C@@H]2C(c3ccccc3)C3(c4cccnc4)CC2(C3)[C@H]1c1ccccc1 (stereo partly specified)	.	97	.	.	.	.
O=C(c1cc(-c2ccncc2)nc2ccc(Br)cc12)N1CCN(Cc2ccc3c(c2)OCO3)CC1	.	43.0	.	.	.	.
Cc1nc2c(OCc3ccc(F)cc3)cccn2c1N(C)C(=O)CCC1CCCC1	.	42.9	.	.	.	.
Cc1ccccc1C(=O)NNS(=O)(=O)c1ccc(F)cc1	24	.	.	.	.	.
O=C(Nc1ccccc1)Nc1cc(Cl)cc(Cl)c1	24	.	.	.	.	.
COc1ccc(CC(=O)Nc2ccc(-c3ccc4nnc(C)n4n3)cc2)cc1OC	.	.	.	.	.	.
CN(C)N1C(N)=C(C#N)C(c2cccs2)C2=C1CCCC2=O (stereo unspecified)	.	.	.	.	.	.
N#Cc1c(C(F)(F)F)cc(-c2ccccc2)n(N)c1=O	30.6	.	.	.	.	.
CC(C)C(C(=O)Nc1ccncc1)c1ccc(Cl)cc1 (stereo unspecified)	.	.	.	.	.	17
CC1CCCCC1NC(=O)CSc1ccsc1[N+](=O)[O-] (stereo unspecified)	.	.	.	.	.	.
COc1ccccc1-c1sc2cc3c(cc2c1-c1ccc(OCCN2CCOCC2)cc1)OCO3	.	25	.	.	.	.
Cc1ccc(-c2nc(Nc3cccc(C)c3)sc2CC(=O)O)cc1	26	.	.	.	.	.
